Source: PubChem BioAssay (EPA / NIEHS)
Results filed as inconclusive are left out. The source made the active and inactive calls. How the source made its calls, unless noted: active means hit-call score of the fitted dose curve at least 0.9, where 1 is the maximum; inconclusive means response in the unintended direction; inactive means score below 0.9.

What was measured:
[1] = TOX21_p53_BLA_p2_viability: Viability Assessment in the Tox21 HCT-116 p53 Agonism Beta-lactamase Assay, Phase 2 (AID 2283591);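 further: compound exposure lasted 16 h at 37 °C; actives lower the ATP signal meaning cytotoxicity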
Outline: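 HCT-116 p53-bla cells (4000/well) rested 5 h at 37C, then received compounds in DMSO (217-fold dilution) for 16 h at 37C, 5% CO2. After the CCF4 read, CellTiter-Glo was added; ATP luminescence was read after 30 min at room temperature.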

[2] = target: Cellular tumor antigen p53 (Homo sapiens) (UniProt P04637); assay: TOX21_p53_BLA_p2_ratio: Tox21 HCT-116 p53 Agonism Beta-lactamase Assay, Ratio, Phase 2 (AID 2283592)
Sequence of Cellular tumor antigen p53 (Homo sapiens) (P04637 whole entry, looked up): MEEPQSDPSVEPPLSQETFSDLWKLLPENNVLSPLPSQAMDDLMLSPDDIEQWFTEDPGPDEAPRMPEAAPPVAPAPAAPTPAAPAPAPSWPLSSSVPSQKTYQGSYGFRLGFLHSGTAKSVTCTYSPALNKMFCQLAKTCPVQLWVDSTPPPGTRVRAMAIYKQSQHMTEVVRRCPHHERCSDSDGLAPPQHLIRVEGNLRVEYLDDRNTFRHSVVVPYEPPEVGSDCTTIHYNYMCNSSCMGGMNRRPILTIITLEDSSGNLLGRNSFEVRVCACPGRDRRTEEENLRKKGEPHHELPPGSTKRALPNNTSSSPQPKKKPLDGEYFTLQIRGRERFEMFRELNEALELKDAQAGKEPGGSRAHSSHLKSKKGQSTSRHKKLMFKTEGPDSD
Outline: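 Human colon HCT116 cells with an inducible p53 beta-lactamase reporter are exposed to test chemicals for 16 h at 37C. Reporter induction is read as the 460/530 nm emission ratio after CCF4-AM loading, normalized to DMSO.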

[3] = TOX21_p53_BLA_p3_viability: Viability Assessment in the Tox21 HCT-116 p53 Agonism Beta-lactamase Assay, Phase 3 (AID 2283593)
Outline: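 HCT-116 cells (4000/well) rested 5 h at 37C, then got DMSO compounds by pin tool (217-fold dilution) for 16 h at 37C, 5% CO2. After the bla read, CellTiter-Glo was added and luminescence read at 30 min, room temperature.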

[4] = target: Cellular tumor antigen p53 (Homo sapiens) (UniProt P04637); assay: TOX21_p53_BLA_p3_ratio: Tox21 HCT-116 p53 Agonism Beta-lactamase Assay, Ratio, Phase 3 (AID 2283596)
Outline: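 HCT116 p53-bla cells (4000/well) given compound in DMSO (217-fold dilution) after 5 h, incubated 16 h at 37C. CCF4-AM substrate 2 h at room temperature; 460/530 nm emission ratio, gain fitted against DMSO.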

[5] = TOX21_p53_BLA_p4_viability: Viability Assessment in the Tox21 HCT-116 p53 Agonism Beta-lactamase Assay, Phase 4 (AID 2283597);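 further: hits lower the luminescence signal meaning cytotoxicity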
Outline: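 Luminescent ATP readout (CellTiter-Glo, 30 min, room temperature) in the same wells as the p53 bla ratio. HCT116 cells were treated for 16 h at 37C with DMSO-dissolved compounds.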

[6] = target: Cellular tumor antigen p53 (Homo sapiens) (UniProt P04637); assay: TOX21_p53_BLA_p5_ratio: Tox21 HCT-116 p53 Agonism Beta-lactamase Assay, Ratio, Phase 5 (AID 2283599)
Outline: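 HCT-116 cells carrying a p53-inducible beta-lactamase reporter were seeded at 4000 cells/well and dosed after 5 h with compound in DMSO (217-fold dilution). After 16 h at 37C, CCF4-AM substrate was added for 2 h, and the 460/530 nm emission ratio was scored as gain-of-signal versus DMSO.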

[7] = TOX21_p53_BLA_p5_viability: Viability Assessment in the Tox21 HCT-116 p53 Agonism Beta-lactamase Assay, Phase 5 (AID 2283600)
Outline: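 Seeded cells (4000/well) settle 5 h before compound addition. Plates then incubate 16 h at 37C, receive FRET substrate for 2 h, and finally CellTiter-Glo, with luminescence measured after a 30 min room-temperature incubation.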

[8] = target: Cellular tumor antigen p53 (Homo sapiens) (UniProt P04637); assay: TOX21_p53_BLA_p4_ratio: Tox21 HCT-116 p53 Agonism Beta-lactamase Assay, Ratio, Phase 4 (AID 2283601)
Outline: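 HCT116 cells carrying an inducible beta-lactamase reporter were plated at 4000 cells/well, rested 5 h, then exposed to compounds in DMSO (217-fold dilution) for 16 h at 37C. CCF4-AM substrate was loaded 2 h at room temperature; 460/530 nm emission ratio scored gain-of-signal versus DMSO.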

PGR (gene 5241) [9] = target: PGR (gene 5241) (UniProt P06401); assay: TOX21_PR_BLA_Followup_Agonist_ratio: Tox21 HEK293 Progesterone Receptor (PR) Agonism Beta-lactamase Follow-Up Assay, Ratio (AID 2283933)
Sequence of PGR (gene 5241) (P06401 whole entry, looked up): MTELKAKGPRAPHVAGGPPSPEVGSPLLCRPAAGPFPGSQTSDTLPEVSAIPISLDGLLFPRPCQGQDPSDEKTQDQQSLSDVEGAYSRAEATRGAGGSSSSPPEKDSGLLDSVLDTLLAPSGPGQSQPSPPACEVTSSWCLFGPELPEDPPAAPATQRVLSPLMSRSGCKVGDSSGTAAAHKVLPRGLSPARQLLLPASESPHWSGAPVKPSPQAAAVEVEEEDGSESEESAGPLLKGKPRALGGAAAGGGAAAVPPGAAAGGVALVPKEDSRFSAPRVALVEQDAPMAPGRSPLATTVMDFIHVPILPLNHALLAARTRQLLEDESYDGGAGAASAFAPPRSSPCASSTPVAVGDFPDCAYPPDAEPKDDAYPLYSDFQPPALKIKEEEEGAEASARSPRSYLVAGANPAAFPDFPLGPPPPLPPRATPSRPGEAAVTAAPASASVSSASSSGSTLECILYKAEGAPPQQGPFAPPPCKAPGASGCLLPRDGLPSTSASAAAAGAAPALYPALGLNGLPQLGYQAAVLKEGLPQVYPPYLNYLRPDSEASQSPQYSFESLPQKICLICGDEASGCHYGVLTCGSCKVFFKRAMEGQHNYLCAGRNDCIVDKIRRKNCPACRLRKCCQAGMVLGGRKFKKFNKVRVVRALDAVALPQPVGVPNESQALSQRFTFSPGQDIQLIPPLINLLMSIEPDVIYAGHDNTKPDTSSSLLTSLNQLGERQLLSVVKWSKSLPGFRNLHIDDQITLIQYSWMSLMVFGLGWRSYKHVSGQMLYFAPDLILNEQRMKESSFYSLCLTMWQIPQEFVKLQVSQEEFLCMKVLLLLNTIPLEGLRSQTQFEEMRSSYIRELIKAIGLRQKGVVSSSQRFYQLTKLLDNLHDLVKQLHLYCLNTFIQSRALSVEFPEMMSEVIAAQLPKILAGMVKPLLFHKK
Outline: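 PR-UAS-bla HEK293T cells in medium with 2% charcoal-stripped FBS were dosed after 6 h plating and incubated 16 h at 37C. LiveBLAzer FRET substrate was added for 2 h at room temperature. Cleaved/uncleaved substrate ratio fitted against DMSO; CellTiter-Glo viability run in the same wells.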

PGR (gene 5241) [10] = target: PGR (gene 5241) (UniProt P06401); assay: TOX21_PR_BLA_Followup_Antagonist_ratio: Tox21 HEK293 Progesterone Receptor (PR) Antagonism Beta-lactamase Follow-Up Assay, Ratio (AID 2283934)
Outline: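 PR-UAS-bla HEK293T cells, 3,000/well in 2% charcoal-stripped FBS, given compound plus 1nM R5020 agonist for 16 hr at 37C. Beta-lactamase FRET substrate 2 hours, ratio cleaved/uncleaved fluorescence; viability by CellTiter-Glo in same wells.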

[11] = TOX21_PR_BLA_Followup_Agonist_viability: Viability Assessment in the Tox21 HEK293 Progesterone Receptor (PR) Agonism Beta-lactamase Follow-Up Assay (AID 2283935);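 further: signal loss means lower viability so actives are cytotoxic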
Outline: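 PR-UAS-bla HEK293T cells in 2% charcoal-stripped FBS medium, plated 6 hr before compound addition, exposed 16 hr at 37C. Viability read by CellTiter-Glo ATP luminescence after 30 min at room temperature, in the same wells as the beta-lactamase readout.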

[12] = TOX21_PR_BLA_Followup_Antagonist_viability: Viability Assessment in the Tox21 HEK293 Progesterone Receptor (PR) Antagonism Beta-lactamase Follow-Up Assay (AID 2283936);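 further: hits lower the luminescence signal meaning cytotoxicity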
Outline: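 PR-UAS-bla HEK293T cells (3,000/well, 2% charcoal-stripped FBS) given compound plus R5020 agonist, 16 h at 37C. CellTiter-Glo added after bla read, 30 min at room temperature; luminescence loss indicates cytotoxicity.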

PGR (gene 5241) [13] = target: PGR (gene 5241) (UniProt P06401); assay: TOX21_PR_LUC_Followup_Agonist: Tox21 HEK293 Progesterone Receptor (PR) Agonism Luciferase Follow-Up Assay (AID 2283937; active means hit-call score of the fitted dose curve at least 0.9, where 1 is the maximum; inactive means score below 0.9)
Outline: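 HEK293-PR-A-luc cells, conditioned 5 days in 10% charcoal-stripped FBS medium, seeded 3,000/well for 5 h, then compound-treated 16 h at 37C. ONE-Glo luminescence read after 30 min at room temperature; gain of signal versus DMSO.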

PGR (gene 5241) [14] = target: PGR (gene 5241) (UniProt P06401); assay: TOX21_PR_LUC_Followup_Antagonist: Tox21 HEK293 Progesterone Receptor (PR) Antagonism Luciferase Follow-Up Assay (AID 2283938);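 further: curve fitted upward as signal gain over DMSO baseline despite antagonist label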
Outline: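 Luciferase reporter in HEK293-PR-A-luc cells: 16 h compound treatment at 37C, ONE-Glo luminescence detection, DMSO as negative control and baseline.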

[15] = TOX21_PR_LUC_Followup_Antagonist_viability: Viability Assessment in the Tox21 HEK293 Progesterone Receptor (PR) Antagonism Luciferase Follow-Up Assay (AID 2283940)
Outline: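 HEK293-PR-A-luc cells kept in charcoal-stripped FBS medium were plated 5 h before compound addition, then exposed 16 h at 37C; viability read as cellular ATP by luciferase luminescence, loss of signal indicating cytotoxicity.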

[16] = TOX21_PR_LUC_Followup_Agonist_viability: Viability Assessment in the Tox21 HEK293 Progesterone Receptor (PR) Agonism Luciferase Follow-Up Assay (AID 2283941);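 further: loss of signal means cytotoxicity so actives lower viability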
Outline: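 HEK293-PR-A-luc cells, kept in 10% charcoal-stripped FBS medium, were treated with compounds for 16 h at 37C. Viability read as cellular ATP by luciferase-coupled luminescence; loss of signal indicates cytotoxicity.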

THRB (gene 7068) [17] = target: THRB (gene 7068) (UniProt P10828); assay: TOX21_TRB_BLA_Antagonist_Followup_ratio: Tox21 Thyroid Hormone Receptor beta Antagonism Beta-lactamase (BLA) Follow-Up Assay, Ratio (AID 2283958)
Sequence of THRB (gene 7068) (P10828 whole entry, looked up, the tested form may be a part): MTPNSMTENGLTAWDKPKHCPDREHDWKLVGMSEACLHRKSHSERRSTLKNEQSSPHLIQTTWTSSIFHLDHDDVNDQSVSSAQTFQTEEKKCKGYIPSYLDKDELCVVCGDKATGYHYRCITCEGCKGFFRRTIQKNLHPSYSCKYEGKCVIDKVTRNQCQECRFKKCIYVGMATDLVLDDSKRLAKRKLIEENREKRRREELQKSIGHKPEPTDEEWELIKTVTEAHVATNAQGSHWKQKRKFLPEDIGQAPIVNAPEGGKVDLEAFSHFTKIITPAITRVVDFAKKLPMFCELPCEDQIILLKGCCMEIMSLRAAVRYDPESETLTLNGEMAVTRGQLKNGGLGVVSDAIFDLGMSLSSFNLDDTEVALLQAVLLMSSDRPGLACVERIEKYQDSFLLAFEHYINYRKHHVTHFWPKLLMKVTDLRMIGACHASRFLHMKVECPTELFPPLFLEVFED
Outline: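 HEK293T cells with a GAL4-TRb LBD fusion and UAS-bla reporter, 3,000 cells/well in phenol red-free DMEM with 2% charcoal-stripped FBS. Exposed 18 h at 37C to 11 concentrations in triplicate; CCF4 460:530 nm ratio after 2 h, DMSO-referenced.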

[18] = TOX21_TRB_BLA_Antagonist_Followup_viability: Viability Assessment in the Tox21 Thyroid Hormone Receptor beta Antagonism Beta-lactamase (BLA) Follow-Up Assay (AID 2283961)
Outline: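 In the same wells as the reporter read, cell health was gauged by CellTiter-Glo ATP luminescence, with signal loss indicating reduced viability. Cells had been exposed to test compounds for 18 h.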

THRB (gene 7068) [19] = target: THRB (gene 7068) (UniProt P10828); assay: TOX21_TRB_COA_Antagonist_Followup_ratio: Tox21 Thyroid Hormone Receptor beta Antagonism through Coactivator Recruitment Follow-Up Assay, Ratio (AID 2283967)
Outline: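 Cell-free TR-FRET coactivator recruitment with GST-tagged TRβ LBD (5.0 nM) and fluorescein-labeled SRC-2 peptide (200 nM) detected by terbium anti-GST antibody (2 nM). The 520:495 nm emission ratio was normalized to DMSO (0%) and T3 (100%).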

[20] = target: Retinoic acid receptor RXR-alpha (Homo sapiens) (UniProt P19793); assay: TOX21_TR_RXR_BLA_Antagonist_Followup_ratio: Tox21 Thyroid Hormone Receptor beta Retinoid X Receptor alpha (RXRa) Antagonism Beta-lactamase (BLA) Follow-Up Assay, Ratio (AID 2283972)
Sequence of Retinoic acid receptor RXR-alpha (Homo sapiens) (P19793 whole entry, looked up): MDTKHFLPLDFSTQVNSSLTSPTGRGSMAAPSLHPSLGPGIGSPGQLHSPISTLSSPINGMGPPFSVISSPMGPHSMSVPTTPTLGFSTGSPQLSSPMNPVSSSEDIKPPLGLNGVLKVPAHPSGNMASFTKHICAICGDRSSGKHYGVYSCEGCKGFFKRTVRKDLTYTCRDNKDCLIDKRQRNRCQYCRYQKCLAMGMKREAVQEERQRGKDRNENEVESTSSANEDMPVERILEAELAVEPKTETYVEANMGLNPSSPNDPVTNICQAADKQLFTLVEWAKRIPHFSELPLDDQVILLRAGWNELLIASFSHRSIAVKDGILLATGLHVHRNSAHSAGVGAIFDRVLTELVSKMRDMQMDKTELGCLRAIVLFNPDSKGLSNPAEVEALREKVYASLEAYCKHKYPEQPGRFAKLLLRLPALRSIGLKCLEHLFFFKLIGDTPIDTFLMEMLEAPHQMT
Outline: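 Compounds were tested in triplicate at 11 concentrations on RXRa-bla HEK293T cells for 16 h. Substrate cleavage ratio, normalized to DMSO, gave the endpoint.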

[21] = CCTE_Harrill_HTTr_Viability_MCF7: CCTE's 6-hour Cell Viability Assessment for the High-Throughput Transcriptomics (HTTr) Platform, in MCF-7 cells cultured in DMEM + 10% fetal bovine serum, Harrill Lab (AID 2284010; active means hit-call score of the fitted dose curve at least 0.9, where 1 is the maximum; inactive means score below 0.9)
Outline: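 MCF-7 cells in DMEM + 10% FBS, 384-well, exposed 6 h to an eight-point dilution series. Membrane integrity scored by high-content imaging of propidium iodide exclusion; bidirectional fit versus DMSO.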

[22] = CCTE_Harrill_HTTr_Apoptosis_MCF7: CCTE's 6-hour Apoptosis Assessment for the High-Throughput Transcriptomics (HTTr) Platform, in MCF-7 cells cultured in DMEM + 10% fetal bovine serum, Harrill Lab (AID 2284011; active means hit-call score of the fitted dose curve at least 0.9, where 1 is the maximum; inactive means score below 0.9)
Outline: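 Apoptosis in MCF-7 cells grown in DMEM with 10% fetal bovine serum was scored after a six hour exposure by high content imaging of caspase-3/7 activation (CellEvent Caspase 3/7 Green), with DMSO serving as negative control and baseline.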

Measured: AC50

CC(C)C[C@H](NC(=O)[C@H](CCc1ccccc1)NC(=O)CN1CCOCC1)C(=O)N[C@@H](Cc1ccccc1)C(=O)N[C@@H](CC(C)C)C(=O)[C@@]1(C)CO1
active: [1] 0.757 µM | [2] 0.108 µM | [3] 1.09 µM | [4] 0.121 µM | [5] 0.759 µM | [6] 0.203 µM | [7] 1 µM | [8] 0.109 µM | PGR (gene 5241) [10] 15.9 µM | PGR (gene 5241) [14] 8.16 µM
inactive: PGR (gene 5241) [9] | [11] | [12] | PGR (gene 5241) [13] | [15]

COC(=O)C1=C(C)NC(C)=C(C(=O)OCC(C)=O)C1c1ccccc1[N+](=O)[O-] (stereo not given)
active: PGR (gene 5241) [14] 21.5 µM
not listed: PGR (gene 5241) [9] | PGR (gene 5241) [13] | THRB (gene 7068) [17] | [18] | THRB (gene 7068) [19] | [20] | [21] | [22]
inactive: all other assays above

CCc1cc(Cl)c(OC)c(C(=O)NC[C@@H]2CCCN2CC)c1O
inactive: [1] | [2] | [3] | [4] | [5] | [6] | [7] | [8] | THRB (gene 7068) [17] | [18] | THRB (gene 7068) [19] | [20]

CO[C@@H]1[C@H](OC(=O)/C=C/C=C/C=C/C=C/C(=O)O)CC[C@]2(CO2)[C@H]1[C@@]1(C)O[C@@H]1CC=C(C)C
inactive: [1] | [2] | [3] | [4] | [5] | [6] | [7] | [8] | [21] | [22]

Cc1cc(O)c2c(c1)O[C@@]1(C)CC[C@H]3C(C)(C)CCCC34CO[C@@H]2[C@H]41 (stereo not given in full)
active: [1] 31 µM | [2] 44.2 µM | [3] 34.3 µM | [4] 43.7 µM | [5] 29.6 µM | [6] 30.6 µM | [8] 43.4 µM

O=C(OCC1CO1)C1CCCCC1C(=O)OCC1CO1 (stereo not given)
inactive: [1] | [3] | [4] | [5] | [6] | [8]
active: [2] 61 µM
